# Test results as given in PubChem BioAssay AID1455 (National Center for Advancing Translational Sciences (NCATS), 2008).
# Inconclusive results are not listed. Calls of active or inactive are those of the source. Calls follow the shape of the dose curve; as a rule, active = well fitted inhibition curve with a large enough effect; inconclusive = small, poorly fitted or top-dose-only effect; inactive = no such curve, though single readings can be large or run the other way.
# Target: Ubiquitin carboxyl-terminal hydrolase 2 (Homo sapiens) (UniProt O75604)
# Sequence (O75604 whole entry, looked up): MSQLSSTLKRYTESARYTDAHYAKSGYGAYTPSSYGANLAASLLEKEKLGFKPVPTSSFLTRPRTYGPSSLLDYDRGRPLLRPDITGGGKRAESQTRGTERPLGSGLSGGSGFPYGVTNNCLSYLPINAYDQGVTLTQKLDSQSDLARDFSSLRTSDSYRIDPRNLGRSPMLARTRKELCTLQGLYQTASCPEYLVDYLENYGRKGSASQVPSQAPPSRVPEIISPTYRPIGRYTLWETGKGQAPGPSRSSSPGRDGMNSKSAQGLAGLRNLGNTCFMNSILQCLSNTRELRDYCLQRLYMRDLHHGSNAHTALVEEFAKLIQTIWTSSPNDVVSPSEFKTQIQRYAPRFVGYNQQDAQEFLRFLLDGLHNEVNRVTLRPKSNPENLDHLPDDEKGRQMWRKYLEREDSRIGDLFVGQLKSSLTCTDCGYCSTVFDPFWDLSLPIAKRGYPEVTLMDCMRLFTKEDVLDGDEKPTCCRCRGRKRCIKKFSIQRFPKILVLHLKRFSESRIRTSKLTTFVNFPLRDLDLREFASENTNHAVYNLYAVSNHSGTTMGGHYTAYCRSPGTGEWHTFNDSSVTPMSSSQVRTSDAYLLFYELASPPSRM
# Test: Confirmation Concentration-response Assay for Inhibitors of Ubiquitin-specific Protease USP2a
# Details: USP2 core, Ub-PLA2 coupled fluorescence, NBD C6-HPC
# From the text: NIH Molecular Libraries Screening Centers Network [MLSCN] NIH Chemical Genomics Center [NCGC] MLSCN Grant: XO1-MH079852-01 PI Name: Nicholson, Ben. Progenra Inc, Malvern, PA NCGC Assay Overview: Homeostasis of cellular proteins is maintained through a combination of synthesis and degradation. The pathway that accounts for the majority of protein degradation is the ubiquitin-proteasomal pathway. Ubiquitin (Ub) is highly conserved in all cells and the generation of a multi-Ub chain typically targets proteins for degradation by the proteasome. However, ubiquitination is highly reversible and dynamic. […] Thus, this coupled assay gives a fluorescent read-out, which is generated through the cleavage of the PLA2 reporter enzyme. […]
# NCGC Assay Protocol Summary: The assay buffer, prepared fresh at the day of the assay, contains 20mM Tris-HCl pH 8.0, 2mM CaCl2, 2mM beta-Mercaptoethanol, 0.1% DMSO. […] Plates were read immediately (0 Hour) on an Envision (Perkin Elmer) plate reader using the following wavelengths Ex 460nm /Em 535nm. Then, the assay plates were incubated for 2.5 hours and read again on the Envision using the same settings Data were normalized to the to AC100 inhibition (NEM). Concentration-response curves were fitted to the normalized data and the concentration-response curves were then classified based on curve quality (r2), response magnitude and degree of measured activity. […]
structure (smiles),measurement,value
Cc1ccc2scc(N3CCN(C)CC3)c(=O)c2c1,Potency,12.6 µM (active)
